The values below come from the supplement of paper PMC11417369.

Whole data set: some 25,000 sequences, median “ln(normalized median fluorescence intensity)” near 7.1, cut for the highest 2% near 10. The sample holds the highest values, similar sequences and a random draw of the others, so the mix is not that of the screen.

For the test, the system named is PfSIP2 AP2 domain 1 (GST-tagged). Kind of test: gcPBM binding intensity (ln(normalized median fluorescence intensity)); higher = stronger DNA binding. The method in brief: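 GST-tagged P. falciparum DNA-binding domains produced in E. coli were incubated for 1 h on an Agilent 4 × 180k array of primer-extended double-stranded 36-bp intergenic genomic probes with negative controls. Binding intensity is the highest Masliner-normalised natural-log median intensity across replicate spots of either probe orientation, with bound protein detected by Alexa488 anti-GST antibody at 488 nm.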
“TATATATAGAAACACACACACACATATATATATATA [CACACA_site4116]”: the “gcPBM binding intensity (ln)” value was found to be 9.25.
The same measure for “ATATGTAGAAGTAATGCACACATATGTATATATATA [CACACA_site8796]”: 8.38.
For the sequence “TATATATATATAATATGTACATATAATCAACATTTT [XGTACX_site3915]”, the “gcPBM binding intensity (ln)” value came out at 8.68.
The same measure for AACATATTGGATTTAGTGCACATATATATCATAATA: 10.3.
Turning to TATATACATGTGAGAGTGCATATAGACATAAAAAAT, the “gcPBM binding intensity (ln)” value stood at 8.96.
With “AATTTTGGAACGTGCACACATATGTAATATATATAT [CACACA_site3067]” the figure was 10.1.
The same measure for “TATTTACACCCATGCGCACACATAAATAAATAATAG [CACACA_site5350]”: 8.34; for “TTCAAACATATTAATTGTACATACAACAAAACCATG [XGTACX_site5149]”: 7.13; for “CATATATATTTGTTCACACACACACTAGAAAAAAAA [CACACA_site5380]”: 7.29.
The same measure for “AATAAGTAACAAAATACACACATATAGGTAATTATA [CACACA_site6949]”: 6.83; for “ACACATACACATTAGGTGCATATATTTCAATATTAC [GTGCAC_site9423]”: 10.3; for “TAATATATTTATAGAGCATGCAACGTAATATTATTA [TGCATGCA_site863]”: 7.12.
For the sequence “ATATATAAATATAGCATACACACAAAAAAATAAAAT [CACACA_site2332]”, the “gcPBM binding intensity (ln)” value is 7.11.
The same measure for “TATATATAATATACATGTACAAATGTATTTAAAAAT [XGTACX_site6090]”: 7.07; for “CGCATATTTTATGTTTGTACTCATATGAATATCATA [XGTACX_site4717]”: 6.97.
Take TTACACATGTATTTGGTGCATGTTGTTAACAAAATA: the “gcPBM binding intensity (ln)” value was determined as 9.57.
Consider “ATTTCATATGGTCAACGTACTCATGCATCCCTCCTT [XGTACX_site437]”, for which the “gcPBM binding intensity (ln)” value was found to be 6.86.
The same measure for “ATATATATATATTTATGTACATATATTTTTTTTTTT [XGTACX_site8558]”: 8.71.
On to “GACATATAAATATACACACATACGTAAGTATATTAA [CACACA_site1790]”, for which the “gcPBM binding intensity (ln)” value was determined as 6.91.
Consider “TATATATATATATGTGCACACATAATAAAAAAAAAA [CACACA_site3830]”, for which the “gcPBM binding intensity (ln)” value was found to be 9.64.
On to “ATATAATAAATGTAGGTGCATAAAAATATTTTGTTA [GTGCAC_site9780]”, for which the “gcPBM binding intensity (ln)” value was 10.
The same measure for “AAACAAAAAAGAAACACACACTAATTAAATTTTCTT [CACACA_site4746]”: 6.74.
“ATTTTTCTAAAATACTGTACAAAGGTGCATAAAAAG [XGTACX_site4425]”: the “gcPBM binding intensity (ln)” value was 11.5.
For “AAAAATATAATATAATGTACACAAAAAAAAAAAAAT [XGTACX_site4914]”, the “gcPBM binding intensity (ln)” value was determined as 7.13.
With “TCTGTATATTTCGCGCGTACGAACAAATTGATAATT [XGTACX_site7965]” the figure was 7.11; with “CATATAAAAATGTGCACACACACACCCATATATATT [CACACA_site1526]”, 9.06; with “ATTTTTTTTTTTTTTTTTTTTGCACCATAAAATAAT [CACACA_negctrl_site1324]”, 11.3.
With “CACATATATATGTGTGCATGTTGTATTATATATTTA [TGCATGCA_site632]” the figure was 8.48.
Take “ATATATATATATATATGTACATAGAGAAGTATCTTT [XGTACX_site4737]”: the “gcPBM binding intensity (ln)” value was 9.91.
With “TATGATACATAAATATGTACGTATAATATATATTTA [XGTACX_site7002]”, the “gcPBM binding intensity (ln)” value turned out to be 6.96.
On to “AGGATTATATATTAATGTACCCGCGTTAATTTTTTT [XGTACX_site2878]”, for which the “gcPBM binding intensity (ln)” value came out at 6.82.
The same measure for “AGTAATAGTTTGTGCACACTCAAGTATATCATATAT [CACACA_site4034]”: 9.56.
With CATATAAAAAATATGGTGCAGTTTTTTTTTTTTTTT the figure was 10.4.
With “AAAAAAAATTTAATTGCACACAGGAAAATATAATTT [CACACA_site3810]” the figure was 7.01.
Consider “GACATATTCCCCCCCACACACACACCCACATACATA [CACACA_site2302]”, for which the “gcPBM binding intensity (ln)” value amounted to 9.81.
With “TATATTACAAAAAGTACACACATAAATAAATACATA [CACACA_site975]” the figure was 7.17.
The same measure for “TATACAAGTATATAGGTGCATATATAAGTATATATT [GTGCAC_site9994]”: 10.3; for “ACTAATAATTTGTCGGTGCATAAAATTATTTTTATT [GTGCAC_site9840]”: 10.7.
The same measure for “AAAAAAAAAAGAAATTGTACTTTTTGTTTAATAATT [XGTACX_site4681]”: 6.65; for “TATATATTTTCTTTTGCACACTGTTTTCCTTTTTTT [CACACA_site2739]”: 7.02.
For the sequence “ACCTTTAATATATACACACACATAAAAAAAATATAT [CACACA_site1843]”, the “gcPBM binding intensity (ln)” value was 7.83.
For the sequence “TATATATATAATGTTTGTACATATTAAATATATATG [XGTACX_site407]”, the “gcPBM binding intensity (ln)” value amounted to 8.3.
The same measure for “ATAGTATCTGGTAGCTGTACGAGTCGTATAGTGCAG [XGTACX_site2542]”: 8.25; for “TAAAATATATAAAACTGTACATTTTAAAGGCACAAC [XGTACX_site8342]”: 7.55; for “AATCATAAACATTATGCACACAAAAATAAAAAAAAA [CACACA_site8289]”: 7.36.
Turning to “CAAAAAAAAAAAAAAACACACATTAAATTATAAAGA [CACACA_site2613]”, the “gcPBM binding intensity (ln)” value stood at 6.77.
With “GAAAGAATAAAATAAACATGCAAATAAAACATAAAA [TGCATGCA_site471]” the figure was 7.2.
With “TATAAAACGGATGAACAACAAATCATATGGCACAAA [TGCATGCA_negctrl_site608]” the figure was 7.23.
Turning to “ATTTTTTTTTTTTTTTTAAGACAAACTCTTAATTTA [CACACA_negctrl_site1389]”, the “gcPBM binding intensity (ln)” value came to 6.78.
Consider “TCATTAAAGGAAAAATGTACGTATAAATAAATATAT [XGTACX_site2587]”, for which the “gcPBM binding intensity (ln)” value amounted to 7.07.
As to “TACCACATCGGTAAATGTACTTATAAAAAAAAAAAA [XGTACX_site3364]”, the “gcPBM binding intensity (ln)” value is 6.83.
With “TATTTTTAGAAAATAAAGAAGGAGAATTGAAAATAT [CACACA_negctrl_site361]”, the “gcPBM binding intensity (ln)” value turned out to be 7.06.
With AATATTCATATGCAGGTGCATTAATTTTTATTAATT the figure was 10.4; with “TGATTCTTTTGTATCACACACACTTAGTTTAATTTT [CACACA_site2404]”, 6.85; with “AAAAAATTAACGAGTGCACACATATTTAGATAAAAT [CACACA_site8958]”, 10.6.
The same measure for “CAAATATATATTTATTGTACATATTGTTTATATGGT [XGTACX_site5246]”: 7.14.
In the case of “AACATTATTTTGTGTACACATTCGGTTATATTATAT [CACACA_site5628]”, the “gcPBM binding intensity (ln)” value is 7.31.
On to “TAGTTGCACATGTATACACACAAAAAATATTTTATG [CACACA_site475]”, for which the “gcPBM binding intensity (ln)” value came to 7.68.
